# PubChem BioAssay (NCI)
# The panel holds about 83,000 compounds, 20% with a hit somewhere; the sample as a whole holds those more often.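 48-hour exposure, single concentration, 96-well plates; percent growth endpoint where 0 means no net growth. Active: below 10.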 Activity calls are given as the source filed them.
# Tested on: MDA-MB-468 breast
# Assay: NCI-60 one-dose screen, 48 h (100 = growth as untreated, 0 = no growth, -100 = all killed)
# Conditions: 10 µM unless noted
row,SMILES,growth
1,COc1ccccc1S(=O)(=O)Nc1ccc2c(c1)CN(C)C(=O)N2,21.1% (inactive)
2,N#Cc1c(-c2ccc(Cl)cc2)nc(NN=Cc2ccco2)nc1N1CCOCC1,30.9% (inactive)
3,c1ccc2c(-c3nc(-c4c[nH]c5ccncc45)cs3)c[nH]c2c1,-9.84% (active)
4,Cc1ccc(/C=C/CC(=O)Nc2ccc(C(=O)Nc3ccc(F)cc3N)nc2)cn1,4.55% (active)
5,COc1ccc(C2=Nc3c(N)nc(N)nc3NC(c3cccc(Nc4ccnc5cc(C(F)(F)F)ccc45)c3)C2)cc1 (centres undefined),46.1% (inactive)
6,COc1cc2nc(-c3cnc(N(C)C)nc3)nc(NC3CCN(Cc4ccccc4)CC3)c2cc1OC,-72.1% (active)
7,CN(C)c1cccc2c(S(=O)(=O)/N=C(\N)Nc3nc4ccccc4s3)cccc12,-8.02% (active)
8,O=S(=O)(c1ccc(NC(=S)NCc2cccnc2)cc1)N1CCCCC1,72.3% (inactive)
9,N#Cc1c(-c2cccs2)cc(-c2cnccn2)nc1SCC(=O)N/N=C/c1ccc(Cl)cc1,108% (inactive)
10,CC(C)CC(CC1=CCC2CC1C2(C)C)C1=C(O)C(C)(C)C(=O)C(C)(C)C1=O (centres undefined),6.32% (active)
11,O=C1c2ccccc2C(=O)c2cc(Cn3cc[n+](Cc4ccc5ccccc5c4)c3)ccc21,-32.2% (active)
12,Cc1ccc(C(C)C)c(O)c1NC(=O)OC(C)C,97.5% (inactive)
13,COc1ccc(-c2nn(-c3cccc(NC(=O)Nc4ccccc4)c3)cc2-c2ccncc2)cc1Cl,29.4% (inactive)
14,CCOc1ccc(-c2cc(C3(S(=O)(=O)c4ccc(C)cc4)CC=CC3)on2)cc1,72% (inactive)
